# An excerpt weighted towards active compounds, which were near 7.4% of everything screened.
# p53 reactivator: mutant p53 re-activation in reporter cells. Potency, µM (highest dose often 92.2 µM), for inactives: at the highest dose activity change, positive = activation, hits mostly activators. 320,000 tested, 0.063% active. H1299 p53-A138V BP100-luciferase reporter, luminescence, 24 h; further: % of control where 0% means no effect; nearly all actives have a fitted effect of over 45% in size
#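 p53-null H1299 cells stably carrying temperature-sensitive p53-A138V and a BP100-luciferase reporter were pinned with compounds (4-point, 1:5 series) and held 24 hrs at 37 deg C. Luminescence was read 10 min after detection reagent.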
# ELG1 genotox: inducers of genotoxicity in HEK293T ELG1-luciferase cells. AID 504466. HEK293T ELG1-luciferase reporter, luminescence, 16 h. Potency, µM (top dose mostly 46 µM), without a hit: at the top dose activity change, positive = activation, usual class: activators. 330,000 tested, 1.3% active; further: % of control where 0% means no effect; nearly all actives have a fitted effect of over 60% in size
#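 Quantitative HTS format in 1536-well plates. HEK293T ELG1-luciferase reporter cells receive test compound and are incubated 16 hr at 37 °C, 5% CO2; ONE-Glo added, 30 min room temperature, then luminescence read.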
# FLuc modulator: inhibits or activates purified firefly luciferase, miR-21 counter-screen; 360,000 tested, 6.9% active; purified FLuc, Km substrates, luminescence inhibition; Potency, µM (doses to about 57.5 µM), for the others: at the top dose activity change, negative = inhibition, actives largely listed as inhibitors;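 further: plate controls were vehicle for no effect and reference inhibitor for full effect; nearly all actives have a fitted effect of over 55% in size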
# Target sequence (P08659 whole entry, looked up): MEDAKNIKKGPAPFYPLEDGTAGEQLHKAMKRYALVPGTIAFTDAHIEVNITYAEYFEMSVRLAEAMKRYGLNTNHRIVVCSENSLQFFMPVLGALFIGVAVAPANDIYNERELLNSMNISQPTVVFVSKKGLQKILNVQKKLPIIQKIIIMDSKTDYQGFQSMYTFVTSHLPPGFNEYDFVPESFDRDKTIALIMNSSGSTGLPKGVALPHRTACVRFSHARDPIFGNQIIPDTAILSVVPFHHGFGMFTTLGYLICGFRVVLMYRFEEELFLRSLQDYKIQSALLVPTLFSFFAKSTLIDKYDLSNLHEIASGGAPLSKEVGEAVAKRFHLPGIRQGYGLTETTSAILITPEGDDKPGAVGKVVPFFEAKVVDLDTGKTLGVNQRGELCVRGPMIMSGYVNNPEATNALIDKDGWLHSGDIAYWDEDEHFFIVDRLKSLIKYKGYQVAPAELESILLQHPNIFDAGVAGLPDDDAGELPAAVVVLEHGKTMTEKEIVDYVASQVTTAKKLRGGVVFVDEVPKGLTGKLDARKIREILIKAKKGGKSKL
#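 Purified P. pyralis luciferase, 10 nM final, with Km-level 10 uM D-luciferin and 10 uM ATP in 50 mM Tris acetate pH 7.5, 10 mM Mg acetate, 0.01% Tween-20, 0.05% BSA; 6-point qHTS titration about 60 µM downward; luminescence read.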
# Rab9 prom act: activates the Rab9 promoter | Huh7 Rab9 promoter-luciferase reporter, luminescence, 24 h | Potency, µM (doses to about 9.22 µM), inactives show at the top dose activation, negative = inhibition, hits mostly activators | 320,000 tested, 2.8% active | AID 485297; further: % of control where 0% means no effect; nearly all actives have a fitted effect of over 60% in size
#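 Luciferase signal after 10 min detection reagent at ambient indicates Rab9 promoter upregulation; stably transfected Huh7 cells were treated 24 h with compound in DMSO at 37 °C, 5% CO2.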
# SMN2 splice enh: increases expression of the SMN2 splice variant; HEK293 SMN2-luciferase splicing reporter, luminescence, 30-36 h; Potency, µM (top dose mostly 46.1 µM), for the others: top-dose activity change, positive = activation, hits mostly activators; 210,000 tested, 2.8% active; AID 1458; further: % of control where 0% means no effect; nearly all actives have a fitted effect of over 55% in size
#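 qHTS luciferase splicing reporter: luminescence rises when SMN2 exon 7 is included in transfected HEK293 cells. Compound exposure lasted 30-36 h at 37C, with 4.5 mM final sodium butyrate as control, followed by a ONE-Glo read.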
# NPC1 promoter act: activates the NPC1 promoter; Huh7 NPC1 promoter luciferase reporter, 24 h; Potency, µM (titrated, usually from 9.22 µM), inactives show at the highest dose activation, most hits filed as activators; 320,000 tested, 2.4% active; AID 485313; further: % of control where 0% means no effect; nearly all actives have a fitted effect of over 60% in size
#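 NPC1 promoter–luciferase Huh7 cells; 24 h compound; luminescence.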
# * = called active by the depositor; ? = inconclusive; . = no result given; [ ] = remark or other dose. The call rests on the fitted dose curve; in most records, active means well fitted curve in the direction sought with a large enough effect; inconclusive means small, poorly fitted or top-dose-only effect, or another doubt; inactive means no such curve, though single readings can be large; an effect the other way counts as inactive or inconclusive. Potency means the concentration at half of the fitted maximal effect.
SMILES,p53 reactivator,ELG1 genotox,FLuc modulator,Rab9 prom act,SMN2 splice enh,NPC1 promoter act
CCOc1ccc2[nH]c(C(=O)N/N=C/c3ccc(OC)cc3)cc2c1,14.9%,5.9%,10.7µM*,-18.1%,.,-8.1%
CCCn1c(-c2ccc(F)cc2)nc2c(NCCN3CCSCC3)nc(C)nc21,.,.,.,.,-7.0%,.
c1ccc(C(c2ccccc2)N2CC[C@@]3(CCCNC3)C2)cc1,.,.,.,.,-23.1%,.
O=C(COC(=O)C1CCC1)NCc1ccccc1Cl,2.6%,0.1%,23.9µM*,9.3%,6.4%,-2.6%
O=[N+]([O-])c1ccc2c(c1)c(S(=O)(=O)O)cc1nonc12,.,.,.,.,-2.5%[9.22 µM],.
c1ccc(CCN2CCN(c3ncnc4c3cnn4-c3ccccc3)CC2)cc1,12.6%,-6.8%,-10.8%,3.3%,-3.9%,-2.3%
C=CCC[C@@H](Cc1ccc(F)cc1)C(=O)OC[C@@H](Cc1c[nH]c2ccccc12)NC(=O)[C@H](CC=C)CC(=O)N[C@H](CO)Cc1ccccc1,-4.2%,9.2%,.,.,.,.
O=C(CC1N=C2c3ccccc3N=C(SCc3ccc(F)cc3)N2C1=O)NCc1ccco1 (stereo not given),4.4%,24.1%,-16.7%,-2.4%,?,-2.1%
COc1ccccc1-c1nc(CNC(=O)Nc2ccccc2)c(C)o1,.,.,-11.2%,.,.,.
Cc1ccc(NC(=O)CSc2nc3ccc(NC(=O)c4ccco4)cc3s2)cc1,.,.,-2.9%,.,.,.
C=CCN=Cc1sc2ccc(OCC)cc2c1O,?,?,8.49µM*,2.82µM*,.,3.16µM*
CCCCNC(=O)Nc1nc2ccccc2s1,18.4%,?,10.7µM*,1.41µM*,11.2µM*,2.51µM*
CCOc1ccc(NC(=O)c2ccc(NC(=O)c3ccc(CN4CCOCC4)cc3)cc2)cc1,-1.1%,?,-6.3%,-14.0%,.,-2.4%
C/C(CC(=O)Nc1ccc(N(C)C)cc1)=N\NC(=O)c1ccccc1O,.,-1.4%,12µM*,9.9%,.,5.3%
COc1cccc2cc(-c3nc(-c4ccc(C)cc4)c(C)s3)c(=O)oc12,.,.,1.1%,.,.,.
C/C(=N\Nc1ccc(C)c(Cl)c1)c1cccnc1,11.8%,17.3%,15.1µM*,?,.,?
COc1ccccc1C(=O)Nc1ccc(OCC(=O)N2CCCCC2C)cc1 (stereo not given),0.9%,1.0%,12µM*,-0.2%,.,-4.8%
CCOC(=O)c1cccc(-c2c(-c3ccccc3)ncc3cc(OC)c(OC)cc23)c1,5.8%,4.2%,?,-0.9%,.,?
O=C(O)c1ccc(-c2ccc(-c3ccccc3)cc2)s1,-10.6%,?,0.0757µM*,0.001µM*,.,3.98e-05µM*
COc1cccc(N2C(=O)N(CC(=O)NCc3cccc(OC)c3OC)c3ccccc3S2(=O)=O)c1,.,.,0.3%,.,.,.
COc1ccc(NC(=O)N2CC[C@@]3(CCCN(C(=O)c4cnccn4)C3)C2)cc1,.,.,.,.,-1.2%,.
O=C(O)CCC(=O)N1CCN(c2nc3ccccc3s2)CC1,-2.4%,0.4%,-5.5%,2.3%,26.1%,0.2%
Cc1[nH]c2ccccc2c1/C=N/Nc1cccc(C(=O)O)c1,13.3%,?,2.69µM*,2µM*,.,1.58µM*
O=C(Nc1ccncc1)c1cc2ccccc2cc1O,?,?,1.69µM*,1.41µM*,.,2µM*
O=C(/C=C\c1ccco1)Nc1cc([N+](=O)[O-])ccc1F,22.7%,?,4.2%,-27.3%,-12.3%,-11.0%
Brc1cccc(-c2nnc(CN3CCN(c4ccccn4)CC3)o2)c1,.,.,-2.3%,.,3.7%,.
O=C(COC(=O)c1cccnc1Cl)NCC1CCCO1 (stereo not given),0.2%,0.0%,0.4%,-4.6%,7.8%,-1.2%
